Binding signal data for seven sequences are collected here from PMC7862700, “An all-to-all approach to the identification of sequence-specific readers for epigenetic DNA modifications on cytosine”.

What all share (test): DAPPL (digital affinity profiling via proximity ligation, sequencing); 10 mM Tris-HCl pH 7.5, 50 mM NaCl, 1 mM DTT, 4% glycerol, room temperature, 30 min; GST-TFs on glutathione beads, 16-mer random dsDNA library, 0.1% formaldehyde crosslink after washing; high values mean tight binding
Common to all, as to conditions: protein: recombinant; tags: N-terminal GST; dsDNA, one strand shown

Experiment [1] has as its target T1, FLI1 (Homo sapiens, UniProt Q01543 1-452).
T1 sequence: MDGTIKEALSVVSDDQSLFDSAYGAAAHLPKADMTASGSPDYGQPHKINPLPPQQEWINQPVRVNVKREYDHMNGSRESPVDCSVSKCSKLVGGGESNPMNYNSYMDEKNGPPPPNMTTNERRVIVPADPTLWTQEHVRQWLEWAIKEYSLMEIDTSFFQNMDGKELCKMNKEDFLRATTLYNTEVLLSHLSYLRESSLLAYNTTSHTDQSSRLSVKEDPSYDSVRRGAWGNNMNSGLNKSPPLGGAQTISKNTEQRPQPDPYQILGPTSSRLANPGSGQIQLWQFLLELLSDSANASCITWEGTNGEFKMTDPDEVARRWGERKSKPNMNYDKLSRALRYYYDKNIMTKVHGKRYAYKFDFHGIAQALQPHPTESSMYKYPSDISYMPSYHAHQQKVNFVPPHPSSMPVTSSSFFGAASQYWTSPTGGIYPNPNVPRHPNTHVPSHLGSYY
Put shortly:
(§1)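 Sequencing on an Illumina NextSeq500 followed washing, crosslinking with 0.1% formaldehyde, proximity ligation (BsaI/T4 ligase, 1 h, 37 °C) and PCR amplification of pools that had been incubated for 30 min at room temperature with 200 nmole of a random double-stranded 16-mer DNA library in Tris/NaCl/DTT/glycerol buffer. Each pool held DNA-barcoded human transcription factors, expressed in yeast as GST fusions and captured on glutathione beads, plus a tag-only sample. Binding signal is a hexamer's read frequency for a factor divided by its frequency in the tag-only sample.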

For experiment [2], the target named is T2, ELK1 (Homo sapiens, UniProt P19419 1-428).
T2 sequence: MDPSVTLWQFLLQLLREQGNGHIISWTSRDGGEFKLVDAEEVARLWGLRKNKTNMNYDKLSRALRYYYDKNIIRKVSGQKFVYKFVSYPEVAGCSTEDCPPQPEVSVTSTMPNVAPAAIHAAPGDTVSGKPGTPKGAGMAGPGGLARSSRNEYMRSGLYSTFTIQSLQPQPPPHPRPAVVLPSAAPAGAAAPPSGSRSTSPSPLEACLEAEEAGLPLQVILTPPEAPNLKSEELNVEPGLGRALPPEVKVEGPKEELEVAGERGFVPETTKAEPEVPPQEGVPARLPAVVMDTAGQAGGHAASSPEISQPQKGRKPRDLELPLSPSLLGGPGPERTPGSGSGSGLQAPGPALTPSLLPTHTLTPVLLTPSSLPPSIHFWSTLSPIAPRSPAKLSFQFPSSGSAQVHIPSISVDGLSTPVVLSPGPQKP
The gist of the method: as §1

Experiment [3] has as its target T3, GABPA (Homo sapiens, UniProt Q06546 1-454).
T3 sequence: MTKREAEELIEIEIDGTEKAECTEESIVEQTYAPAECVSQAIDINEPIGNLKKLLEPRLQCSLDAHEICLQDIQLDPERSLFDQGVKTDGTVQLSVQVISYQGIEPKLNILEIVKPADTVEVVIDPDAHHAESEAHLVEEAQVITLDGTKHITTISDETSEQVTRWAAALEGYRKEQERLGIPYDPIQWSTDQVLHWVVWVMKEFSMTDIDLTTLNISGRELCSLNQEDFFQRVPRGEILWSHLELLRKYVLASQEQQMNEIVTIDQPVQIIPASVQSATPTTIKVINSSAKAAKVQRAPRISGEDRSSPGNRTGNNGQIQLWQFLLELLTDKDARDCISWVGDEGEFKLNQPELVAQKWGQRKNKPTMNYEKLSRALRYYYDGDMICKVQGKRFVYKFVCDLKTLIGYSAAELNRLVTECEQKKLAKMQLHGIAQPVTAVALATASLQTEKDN
Put shortly: as §1

The target in experiment [4] is T4, ERG (Homo sapiens, UniProt P11308 1-479).
T4 sequence: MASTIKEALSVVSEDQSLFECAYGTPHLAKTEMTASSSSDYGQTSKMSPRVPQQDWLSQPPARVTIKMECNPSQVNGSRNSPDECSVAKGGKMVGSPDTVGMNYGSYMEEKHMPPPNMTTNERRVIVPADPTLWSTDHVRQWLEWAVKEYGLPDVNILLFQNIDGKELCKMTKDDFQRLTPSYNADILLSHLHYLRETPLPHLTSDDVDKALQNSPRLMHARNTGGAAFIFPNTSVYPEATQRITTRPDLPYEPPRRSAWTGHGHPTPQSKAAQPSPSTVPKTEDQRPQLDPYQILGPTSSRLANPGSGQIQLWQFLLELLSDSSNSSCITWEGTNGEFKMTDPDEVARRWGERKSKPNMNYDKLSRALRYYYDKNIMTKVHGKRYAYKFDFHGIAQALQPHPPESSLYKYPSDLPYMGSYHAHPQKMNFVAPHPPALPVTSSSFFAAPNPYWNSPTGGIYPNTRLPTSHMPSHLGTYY
Put shortly: as §1

Experiment [5] has as its target ELF1 (Homo sapiens, UniProt P32519 1-619). The gist of the method:
as §1

For experiment [6], the target named is T5, EHF (Homo sapiens, UniProt Q9NZC4 1-300).
T5 sequence: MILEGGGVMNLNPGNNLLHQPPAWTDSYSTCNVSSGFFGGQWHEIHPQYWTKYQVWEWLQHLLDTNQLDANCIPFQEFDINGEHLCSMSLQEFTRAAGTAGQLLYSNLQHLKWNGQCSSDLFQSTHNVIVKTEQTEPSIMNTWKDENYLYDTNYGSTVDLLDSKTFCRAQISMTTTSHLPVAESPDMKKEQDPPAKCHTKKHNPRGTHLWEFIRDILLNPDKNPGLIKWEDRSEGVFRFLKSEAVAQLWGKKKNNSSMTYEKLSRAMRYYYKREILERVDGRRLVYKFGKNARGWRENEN
The gist of the method: as §1

The target of experiment [7] is SPI1 (Homo sapiens, UniProt P17947 1-270). Put shortly: as §1
The target in experiment [8] is SPIB (Homo sapiens, UniProt Q01892 1-262). Put shortly: as §1
Experiment [9] addresses T6, ELK3 (Homo sapiens, UniProt P41970 1-407).
T6 sequence: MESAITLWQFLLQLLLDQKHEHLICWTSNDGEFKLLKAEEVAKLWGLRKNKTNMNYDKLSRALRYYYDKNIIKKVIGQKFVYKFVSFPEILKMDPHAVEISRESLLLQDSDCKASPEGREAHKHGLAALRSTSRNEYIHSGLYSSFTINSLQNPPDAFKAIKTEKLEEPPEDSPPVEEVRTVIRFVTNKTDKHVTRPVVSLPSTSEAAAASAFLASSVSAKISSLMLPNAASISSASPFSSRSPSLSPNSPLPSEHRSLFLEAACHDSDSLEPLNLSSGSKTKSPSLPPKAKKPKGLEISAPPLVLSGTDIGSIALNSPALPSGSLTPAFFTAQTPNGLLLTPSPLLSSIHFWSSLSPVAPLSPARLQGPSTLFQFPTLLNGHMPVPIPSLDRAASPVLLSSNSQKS
The gist of the method:
as §1

Sequence of ELF1 (P32519 whole entry): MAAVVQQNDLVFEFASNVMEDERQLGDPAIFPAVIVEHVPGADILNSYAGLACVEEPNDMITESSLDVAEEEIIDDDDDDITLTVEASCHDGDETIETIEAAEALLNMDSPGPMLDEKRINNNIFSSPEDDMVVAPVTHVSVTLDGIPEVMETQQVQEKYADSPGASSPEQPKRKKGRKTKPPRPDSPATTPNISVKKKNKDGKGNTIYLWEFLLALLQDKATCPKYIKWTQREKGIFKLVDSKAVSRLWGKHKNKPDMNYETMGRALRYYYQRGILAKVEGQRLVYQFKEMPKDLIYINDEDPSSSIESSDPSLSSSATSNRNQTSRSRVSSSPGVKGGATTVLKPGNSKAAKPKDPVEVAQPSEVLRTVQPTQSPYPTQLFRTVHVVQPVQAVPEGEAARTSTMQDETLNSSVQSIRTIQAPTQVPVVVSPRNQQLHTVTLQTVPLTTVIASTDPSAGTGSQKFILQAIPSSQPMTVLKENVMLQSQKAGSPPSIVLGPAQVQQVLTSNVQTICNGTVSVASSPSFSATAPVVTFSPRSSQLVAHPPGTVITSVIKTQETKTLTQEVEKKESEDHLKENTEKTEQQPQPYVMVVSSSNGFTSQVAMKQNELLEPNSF
Sequence of SPIB (Q01892 whole entry): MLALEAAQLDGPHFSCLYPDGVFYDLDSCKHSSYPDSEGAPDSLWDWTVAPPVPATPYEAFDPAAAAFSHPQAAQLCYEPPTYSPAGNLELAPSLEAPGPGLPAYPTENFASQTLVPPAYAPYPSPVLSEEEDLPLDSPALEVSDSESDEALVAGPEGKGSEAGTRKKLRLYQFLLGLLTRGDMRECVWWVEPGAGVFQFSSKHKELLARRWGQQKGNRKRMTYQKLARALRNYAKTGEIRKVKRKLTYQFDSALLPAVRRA

TCACGC: the binding signal is 1.35 fold enrichment (6-mer frequency, TF over GST control) in experiment [1]; 1.18 fold enrichment (6-mer frequency, TF over GST control) in experiment [2]; 1.22 fold enrichment (6-mer frequency, TF over GST control) in [3]; 1.18 fold enrichment (6-mer frequency, TF over GST control) in experiment [4]; 1.2 fold enrichment (6-mer frequency, TF over GST control) in [5]; 1.24 fold enrichment (6-mer frequency, TF over GST control) in [6]. Besides, the binding signal in [7] is 1.17 fold enrichment (6-mer frequency, TF over GST control); in experiment [8], 1.17 fold enrichment (6-mer frequency, TF over GST control); in experiment [9], 1.28 fold enrichment (6-mer frequency, TF over GST control).

In the case of CTTAGT, the binding signal in [1] was 1.17 fold enrichment (6-mer frequency, TF over GST control); in experiment [2], 1.17 fold enrichment (6-mer frequency, TF over GST control); in experiment [3] it was 1.2 fold enrichment (6-mer frequency, TF over GST control); in experiment [4], 1.18 fold enrichment (6-mer frequency, TF over GST control); in experiment [5], 1.25 fold enrichment (6-mer frequency, TF over GST control); in experiment [6], 1.22 fold enrichment (6-mer frequency, TF over GST control). For the same sequence, the binding signal in [7] was 1.07 fold enrichment (6-mer frequency, TF over GST control); in experiment [8] it was 1.19 fold enrichment (6-mer frequency, TF over GST control); in [9], 1.19 fold enrichment (6-mer frequency, TF over GST control).

As for TTCCCA, the binding signal in experiment [1] is 1.18 fold enrichment (6-mer frequency, TF over GST control); in [2], 1.3 fold enrichment (6-mer frequency, TF over GST control); in experiment [3], 1.2 fold enrichment (6-mer frequency, TF over GST control); in experiment [4], 1.3 fold enrichment (6-mer frequency, TF over GST control); in experiment [5], 1.3 fold enrichment (6-mer frequency, TF over GST control); in [6], 1.34 fold enrichment (6-mer frequency, TF over GST control). Further, the binding signal in [7] is 1.28 fold enrichment (6-mer frequency, TF over GST control); in experiment [8] it was 1.34 fold enrichment (6-mer frequency, TF over GST control); in [9], 1.17 fold enrichment (6-mer frequency, TF over GST control).

For CGCTTT, the binding signal in experiment [1] was 1.31 fold enrichment (6-mer frequency, TF over GST control); in [2], 1.1 fold enrichment (6-mer frequency, TF over GST control); in experiment [3] it was 1.32 fold enrichment (6-mer frequency, TF over GST control); in experiment [4], 1.15 fold enrichment (6-mer frequency, TF over GST control); in experiment [5], 1.18 fold enrichment (6-mer frequency, TF over GST control); in experiment [6], 1.19 fold enrichment (6-mer frequency, TF over GST control). The binding signal in [7] was 1.59 fold enrichment (6-mer frequency, TF over GST control); in experiment [8] it was 1.4 fold enrichment (6-mer frequency, TF over GST control); in experiment [9], 1.31 fold enrichment (6-mer frequency, TF over GST control).

Take CCGCTT: the binding signal is 1.89 fold enrichment (6-mer frequency, TF over GST control) in experiment [1]; 1.89 fold enrichment (6-mer frequency, TF over GST control) in [2]; 1.84 fold enrichment (6-mer frequency, TF over GST control) in [3]; 1.85 fold enrichment (6-mer frequency, TF over GST control) in experiment [4]; 1.92 fold enrichment (6-mer frequency, TF over GST control) in [5]; 1.93 fold enrichment (6-mer frequency, TF over GST control) in [6]. The binding signal in experiment [7] was 2.69 fold enrichment (6-mer frequency, TF over GST control); in [8], 1.93 fold enrichment (6-mer frequency, TF over GST control); in experiment [9], 2.06 fold enrichment (6-mer frequency, TF over GST control).

CATTTA: the binding signal in experiment [1] is 1.28 fold enrichment (6-mer frequency, TF over GST control); in experiment [2] it was 1.23 fold enrichment (6-mer frequency, TF over GST control); in experiment [3], 1.31 fold enrichment (6-mer frequency, TF over GST control); in experiment [4], 1.25 fold enrichment (6-mer frequency, TF over GST control); in experiment [5], 1.27 fold enrichment (6-mer frequency, TF over GST control); in [6], 1.32 fold enrichment (6-mer frequency, TF over GST control). The binding signal in experiment [7] was 1.26 fold enrichment (6-mer frequency, TF over GST control); in experiment [8], 1.18 fold enrichment (6-mer frequency, TF over GST control); in experiment [9] it was 1.23 fold enrichment (6-mer frequency, TF over GST control).

In the case of TCATCT, the binding signal in experiment [1] was 1.23 fold enrichment (6-mer frequency, TF over GST control); in [2], 1.28 fold enrichment (6-mer frequency, TF over GST control); in [3], 1.27 fold enrichment (6-mer frequency, TF over GST control); in experiment [4] it was 1.15 fold enrichment (6-mer frequency, TF over GST control); in experiment [5] it was 1.3 fold enrichment (6-mer frequency, TF over GST control); in experiment [6], 1.13 fold enrichment (6-mer frequency, TF over GST control). The binding signal in [7] is 1.18 fold enrichment (6-mer frequency, TF over GST control); in [8], 1.28 fold enrichment (6-mer frequency, TF over GST control); in [9], 1.16 fold enrichment (6-mer frequency, TF over GST control).
